The panel holds about 83,000 compounds, 20% with a hit somewhere; the sample as a whole holds those more often.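 Treatment: one concentration, 48 hours, 96-well format. Scoring: percent growth, with anything below 10 considered active.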 Active and inactive are the calls of the source.
Tested on: MCF7 breast
Assay: NCI-60 one-dose screen, 48 h (100 = growth as untreated, 0 = no growth, -100 = all killed)
Conditions: 10 µM unless noted

Compound | growth
Cc1ccc2nc(SCn3nnc4ccccc4c3=O)[nH]c2c1 | 87.2% (inactive)
C=CCOc1cccc(/C=C/C(=O)c2sc(Nc3cccnc3)nc2C)c1 | 19.1% (inactive)
O=C(Nc1cccc(C(F)(F)F)c1)Nc1ccc(OCc2nnc(-c3ccccc3)o2)c(F)c1 | 24.8% (inactive)
COC(=O)c1ccc(C)cc1 | 91.7% (inactive)
COc1ccc(-c2nc(-c3nc4ccc(F)cc4[nH]3)cc3c2[nH]c2ccccc23)cc1 | 32.2% (inactive)
CCCC1OC(c2ccc(C(C)C)cc2)OCC1CC (stereo not given) | 94.7% (inactive)
COc1cc(C2C=C(C)N=C3SC=CN32)cc(OC)c1OC (stereo not given) | 93.3% (inactive)
CCCCCCCN(CCCCCCC)C(=N)c1ccc(OC)c2ccccc12 | -74.4% (active)
O=[N+]([O-])c1cccc(-c2cc(-c3cc(Br)ccc3O)[nH]n2)c1 | 6.17% (active)
COc1ccc(/C=C2\CCCC3=C2NC(C)=NC3c2ccc(OC)c(OC)c2)cc1OC (stereo not given) | 26.3% (inactive)
COc1cc(Cn2c(-c3nonc3N)nc3ccccc32)ccc1C | 20.7% (inactive)
CCn1c(=O)c2c(=O)c3c4c(oc3oc2c2ccccc21)C(=O)c1ccccc1C4=O | 61.9% (inactive)
COc1ccc(OC)c(NC(=O)c2cc(S(=O)(=O)N3CCc4ccccc43)ccc2OC)c1 | 113% (inactive)
Clc1cccc(Cl)c1Cn1c(-c2cncs2)nc2ccccc21 | 92.3% (inactive)
O=C(Nc1cccc(Cl)c1)c1cc([N+](=O)[O-])ccc1O | 42.9% (inactive)
O=C(O)c1ccc(-n2c(=O)c3ccccc3c3ccccc3c2=O)cc1 | 96.3% (inactive)
CC/C=C\C/C=C\C[C@H]1C/C=C2/C(=O)C=C[C@H]2C/C=C\CCC(=O)O1 | 20% (inactive)
Cn1c(C(N)=O)cc2c1-c1nc(NC3CCCCC3)ncc1CCC2 | 90.6% (inactive)
CCOP(=O)(CCN1CCN(CCCCCOc2cc3c(cc2OC)C(=O)N2CCC[C@H]2C=N3)CC1)OCC | 35.9% (inactive)
O=C(NCCCN1CCN(CCCNC(=O)C2CCCCC2)CC1)C1CCCCC1 | 95.7% (inactive)
COC(=O)c1cc(-c2cccs2)c(C#N)c(N)c1C#N | 67.7% (inactive)
COc1cc(NC(=O)CCl)ccc(=O)c1 | 56.8% (inactive)
C[C@]12CC[C@@H]3c4cc(O)c(O)cc4CC[C@H]3[C@@H]1CC[C@@H]2O | 17.8% (inactive)
c1ccc([P+](CCC[P+](c2ccccc2)(c2ccccc2)c2ccccc2)(c2ccccc2)c2ccccc2)cc1 | 59% (inactive)
CC(=O)c1cc(C(=O)c2ccc3c(c2)Sc2ccccc2N3)c2cc(C)ccn12 | 10.8% (inactive)

From PubChem BioAssay (NCI)
